Assay results taken from PubChem BioAssay (NCATS).
Results filed as inconclusive are left out. A number with no mark means an inactive call. The call rests on the fitted dose curve; in most records, active means well fitted cell-killing curve with a large enough effect; inconclusive means small, poorly fitted or top-dose-only effect, or effect the other way; inactive means flat fitted curve, though single readings scatter. *1 amine or outer side, *2 acyl side, *3 side chain or, on linkers, in order; H or OH if unused. Where a SMILES comes first, the peptide text is derived from it. [ ]: non-standard residue; d: D form. The star is where a group is joined. X13 = O=C(C(CC(O)CO)O[*:1])[*:2]; NMeV = CN[CH](C(=O)O)C(C)C; βNA = c1ccc2cc(N*)ccc2c1; Cbz = O=C(OCc1ccccc1)*; NMeA = CN[CH](C)C(=O)O; βAla = NCCC(=O)O

system: HeLa; experiment: Primary qHTS to identify gynecologic anti-cancer compounds using libraries of approved drugs and bioactive compounds (AID 1345084); conditions: Gynecologic cancer cell panel viability, ATPlite luminescence, 48 h; series mostly up to 57.5 µM; activity change, negative = cytotoxicity: at the top concentration; further: nearly all actives have a fitted effect of over 55% in size
Summary of the method: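 48 h compound exposure at 37 C, 5% CO2; five-point qHTS. ATPlite luminescence readout of cell ATP.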
On the % scale 0 is the no-effect control and ±100 the full control effect.

Row | SMILES | activity change, negative = cytotoxicity
1 | NC(N)=NCCC[C@H](NC(=O)c1sccc1NS(=O)(=O)c1cccc2nsnc12)C(=O)O | 9.7%
2 | Nc1ccc(-n2nc(C(F)(F)F)cc2C(F)(F)F)cc1 | 1.12%
3 | C[C@H](O)C(O)(C(=O)OCc1ccccc1NC(=O)CCC(N)C(=O)O)[C@H](C)O (some centres undefined) | 2.79% [at 25.3 µM]
4 | CC[C@H](NC(=O)c1c(O)c(-c2ccccc2)nc2ccccc12)c1ccccc1 | 0.313%
5 | CC/C=C/C(O)C(O)C1=C(C)C(=O)C2(O1)C(=O)NC(OC)(C(=O)c1ccccc1)C2O (centres undefined) | -3.67% [at 25.3 µM]
6 | Fc1cccc(CN(C2=NCCN2)c2c(Cl)cccc2Cl)c1 | 1.5%
7 | O=C(O)CCc1cccc(O)c1O[C@@H]1O[C@H](CO)[C@@H](O)[C@H](O)[C@H]1O | 0.997% [at 38.5 µM]
8 | CCC(C)/C=C(C)/C=C/C1=CC2=CC(=O)C(C)(O)C(OC(C)=O)C2CO1 (centres undefined) | -3.16% [at 38.5 µM]
9 | CC1CC(O)/C=C/C(O)/C=C\C(=O)O1 (centres undefined) | 1.43%
10 | CC(C)CC(NC(=O)OCc1ccccc1)C(=O)NC(CC(C)C)C(=O)NC(CCC(=O)O)C(=O)Nc1ccc2ccccc2c1 (stereo not drawn) (Cbz-Leu-Leu-Glu-βNA; configuration not given here) | 11.4%
11 | COCc1c(O)c(C(=O)O)c(C)c2c1OC(=O)c1c(C)cc(O)c(CO)c1O2 | -1.59% [at 38.5 µM]
12 | C=C(C(=O)O)C1CC(O)C2(C)CCCC(C)(O)C2C1 (centres undefined) | 10.6%
13 | C=C[C@H]1[C@H](O[C@@H]2O[C@H](CO)[C@@H](O)[C@H](OC(=O)/C=C/c3ccc(O)c(OC)c3)[C@H]2O)OC=C2C(=O)OCC[C@]21O | 13.1% [at 25.3 µM]
14 | COC(=O)C1(O)C(OC(C)=O)CCC2C3(CC(c4ccoc4)OC3=O)C(C)=CCC21C(=O)OC (centres undefined) | 8.57% [at 25.3 µM]
15 | O=C(Nc1cc(-c2ccccc2)nn1-c1ccccc1F)c1ccc([N+](=O)[O-])cc1 | 3.22%
16 | Cc1sc(C)c(C(=O)NC2(c3ccc(C(=O)O)cc3)CC2)c1Cc1ccc(C(F)(F)F)cc1 | 3.92%
17 | COc1cc([C@@H](O[C@@H]2O[C@H](CO)[C@@H](O)[C@H](O)[C@H]2O)[C@@H]2CO[C@H](c3ccc(O)c(OC)c3)[C@H]2CO)ccc1O | -5.03% [at 25.3 µM]
18 | CC(C)NC(=O)c1ccc(C#Cc2ccncc2)cn1 | 22.1%
19 | O=C(O)CC/C=C\C[C@H]1CO[C@@H](c2ccccc2Cl)O[C@H]1c1ccccc1O | 5.55%
20 | CC(C)=CCc1cc(O[C@@H]2O[C@H](CO[C@@H]3OC[C@](O)(CO)[C@H]3O)[C@@H](O)[C@H](O)[C@H]2O)ccc1O | 10.6% [at 25.3 µM]

Row | SMILES | activity change, negative = cytotoxicity
21 | CC1(C)[C@@H]2CC=C(CO[C@@H]3O[C@H](CO[C@@H]4OC[C@H](O)[C@H](O)[C@H]4O)[C@@H](O)[C@H](O)[C@H]3O)[C@H]1C2 | 4.7% [at 25.3 µM]
22 | COc1ccc(C2C(C(=O)O)C(C(=O)O)C2c2ccc(OC)cc2O[C@@H]2O[C@H](CO)[C@@H](O)[C@H](O)[C@H]2O)c(O[C@@H]2O[C@H](CO)[C@@H](O)[C@H](O)[C@H]2O)c1 (some centres undefined) | 8.43% [at 25.3 µM]
23 | C=C(C)C1CCC2(C(=O)OC3OC(COC4OC(CO)C(O)C(O)C4O)C(OC4OC(C)C(O)C(O)C4O)C(O)C3O)CCC3(C(=O)O)C(CCC4C5(C)CCC(=O)C(C)(C)C5CCC43C)C12 (centres undefined) | 1.62% [at 11.6 µM]
24 | CC1=C(CC/C(C)=C/C(=O)O)[C@@]2(C)CCCC(C)(C)C2CC1=O (some centres undefined) | -7.92% [at 38.5 µM]
25 | C[C@]12CCC[C@](C)(C(=O)O)C1[C@@H](O)[C@@H](O)C13CC(CCC12)C(CO)(O[C@@H]1O[C@H](CO)[C@@H](O)[C@H](O)[C@H]1O)C3 (some centres undefined) | -1.79% [at 25.3 µM]
26 | COc1cc(O)cc(C)c1C(=O)O[C@H]1[C@@H](O)[C@@H](n2ccc(=O)[nH]c2=O)O[C@@H]1CO | 15.3% [at 25.3 µM]
27 | C=C1C(=O)O[C@@H]2C[C@]3(C)[C@@H](CCC(C)=O)[C@@H]3C[C@H]12 | 0.555%
28 | C=C1CC[C@@]2(OC1)O[C@H]1CC3[C@@H]4CC=C5C[C@@H](O)C[C@@H](O[C@@H]6OC[C@H](O)[C@H](O)[C@H]6O[C@@H]6O[C@@H](C)[C@H](O)[C@@H](O)[C@H]6O)[C@]5(C)C4CC[C@]3(C)[C@H]1[C@@H]2C (some centres undefined) | -1.53% [at 25.3 µM]
29 | C/C=C(\C)C(=O)OCC1OC(OCC2OC(OC3(CO)OC(CO)C(O)C3O)C(O)C(O)C2O)C(O)C(O)C1O (centres undefined) | -3.37% [at 25.3 µM]
30 | COC(=O)C1=CO[C@@H](O[C@@H]2O[C@H](CO)[C@@H](O)[C@H](O)[C@H]2O)/C(=C\CO)[C@@H]1CC(=O)OCCc1ccc(O)cc1 | -13.3% [at 25.3 µM]
31 | CCC(C)C1NC(=O)C2CCCN2C(=O)C(CC(O)CO)OC(=O)CCNC(=O)C(C)N(C)C(=O)C(C(C)C)N(C)C1=O (centres undefined) (cyclo([X13]PI[NMeV][NMeA][βAla]); configuration not given here) | 1.32% [at 25.3 µM]
32 | O=C(C[C@@H]1C(C(=O)O)=CO[C@@H](O[C@@H]2O[C@H](CO)[C@@H](O)[C@H](O)[C@H]2O)/C1=C\CO)OCCc1ccc(O)cc1 | 0% [at 25.3 µM]
33 | COC(=O)[C@H](O)[C@H]1C(C)(C)[C@H](OC(C)=O)[C@@]2(O)C(=O)[C@]1(C)C1CC[C@]3(C)C(CC(=O)O[C@H]3c3ccoc3)[C@]13O[C@@H]32 (some centres undefined) | -0.302% [at 25.3 µM]
34 | CC(=O)c1c(C)cccc1O[C@@H]1O[C@H](CO)[C@@H](O)[C@H](O)[C@H]1O | 9.26% [at 38.5 µM]
35 | C/C=C(\C)C(=O)OC1CC2C(CC=C3CC(OC4CC(OC)C(OC5CC(OC)C(OC6CC(OC)C(OC7CC(OC)C(OC8CC(OC)C(OC9OC(CO)C(O)C(O)C9O)C(C)O8)C(C)O7)C(C)O6)C(C)O5)C(C)O4)CCC32C)C2(O)CCC(C(C)=O)C12C (centres undefined) | 6.7% [at 6.55 µM]
36 | COc1ccc2[nH]c(S(=O)Cc3ncc(C)c(OC)c3C)nc2c1 (centres undefined) | 1.15%
37 | COc1cc(C)c(C(=O)OC2C(C)OC(OC3CCC(C)C4C3C=C(C)C3/C(C)=C\CC/C(C)=C/C5(C)C=C(C(=O)O)C(C)CC56OC(=O)/C(=C(\O)C34C)C6=O)C(O)C2O)c(OC)c1 (centres undefined) | -3.64% [at 11.6 µM]
38 | COc1ccc(/C=C/C(=O)O[C@@H]2[C@@H](O[C@@H]3O[C@H](CO)[C@@H](O)[C@H](O)[C@H]3O)[C@@H](O)[C@H](O[C@H]3C4C=CO[C@@H](O[C@@H]5O[C@H](CO)[C@@H](O)[C@H](O)[C@H]5O)C4[C@@]4(CO)O[C@@H]34)O[C@H]2C)cc1 (some centres undefined) | 5.69% [at 11.6 µM]
39 | CC(C)C1NC(=O)C(CC2(O)c3ccccc3N3C(=O)C(Cc4ccccc4)NC32)NC1=O (centres undefined) | -3.77% [at 25.3 µM]
